The values that follow come from PubChem BioAssay (EPA / NIEHS).

Results filed as inconclusive are left out. Activity calls are given as the source filed them. The calls were made as follows, unless noted: active = hit-call score of the fitted dose curve at least 0.9, where 1 is the maximum; inactive = score below 0.9.

Test [1] is described as follows: ATG_PBREM_CIS: Attagene CIS-FACTORIAL HepG2 Assay for human Phenobarbital-responsive Enhancer Module (PBREM) (AID 2282955). Conditions: HepG2 PBREM cis-reporter, Attagene multiplexed transcription; actives raise or lower the signal. In a few lines:
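HepG2 cells transiently transfected with multiple cis-regulated reporter units measure endogenous transcription factor activity; 24 h compound exposure. Reporter mRNA quantified by RT-PCR, fluorescent labelling, HpaI digestion and capillary electrophoresis; bidirectional fit versus DMSO.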

The target in test [2] is Paired box protein Pax-6 (Homo sapiens) (UniProt P26367). Briefly: ATG_Pax6_CIS: Attagene CIS-FACTORIAL HepG2 Assay for human Paired Box 6 (PAX6) (AID 2282956). Conditions: HepG2 CIS-FACTORIAL PAX6 reporter transcription, RNA readout; actives raise or lower the signal. The method in brief:
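Read-out is reporter transcript level, measured by RT-PCR with fluorescent primer extension and capillary electrophoresis after 24 h dosing of transfected HepG2 cells. Activity in either direction fitted relative to DMSO control.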

Test [3] in a line: ATG_PPRE_CIS: Attagene CIS-FACTORIAL HepG2 Assay for human Peroxisome Proliferator-activated Response Element (PPRE) (AID 2282958). To be noted: HepG2 PPRE cis-element reporter, Attagene transcription factor profiling; actives raise or lower the signal. The method in brief: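 HepG2 cells are transiently transfected with multiplexed cis-promoter reporter units to report endogenous PPAR activity. After 24 h dosing, reporter mRNA is read by RT-PCR and capillary electrophoresis. Fitting is bidirectional against DMSO.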

Test [4] can be described thus: ATG_RORE_CIS: Attagene CIS-FACTORIAL HepG2 Assay for human RAR-related Orphan Receptor Element (RORE) (AID 2282959). To be noted: HepG2 Attagene cis-factorial RORE reporter, mRNA; actives raise or lower the signal. In a few lines: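 HepG2 cells carrying transiently transfected cis-regulated reporter units; RORE-driven reporter mRNA quantified 24 h post-dosing by RT-PCR, 6-FAM primer extension, HpaI digestion and capillary electrophoresis. Bidirectional fit versus DMSO.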

A short description of test [5]: ATG_Sox_CIS: Attagene CIS-FACTORIAL HepG2 Assay for human SRY-box transcription factor (SOX) (AID 2282960). Conditions: HepG2 Attagene cis-factorial SOX reporter, mRNA; actives raise or lower the signal. In a few lines:
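HepG2 cells transiently transfected with multiple cis-regulated reporter units, then dosed for 24 h. Reporter mRNA quantified by RT-PCR, fluorescent labelling, HpaI digestion and capillary electrophoresis; bidirectional fit versus DMSO.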

Test [6] has as its target Transcription factor Sp1 (Homo sapiens) (UniProt P08047). Nature of the test: ATG_Sp1_CIS: Attagene CIS-FACTORIAL HepG2 Assay for human Specificity Protein 1 (Sp1) (AID 2282961). Conditions: HepG2 Sp1 cis-reporter transcription, actives raise or lower the signal. The method in brief:
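HepG2 cells transiently transfected with multiplexed cis-regulated reporter constructs, chemical exposure 24 h. Reporter mRNA quantified by RT-PCR with capillary electrophoresis; bidirectional fit relative to DMSO.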

Test [7] in a line: ATG_SREBP_CIS: Attagene CIS-FACTORIAL HepG2 Assay for human Sterol Regulatory Element Binding (SREBP) (AID 2282962). To be noted: HepG2 Attagene cis-factorial SREBP reporter, mRNA; actives raise or lower the signal. In a few lines: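 Endogenous SREBP activity read as cis-element-driven reporter transcript in transiently transfected HepG2, 24 h post-dosing; quantified via RT-PCR plus capillary electrophoresis of fluorescent fragments. Gain or loss of signal fitted relative to DMSO baseline.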

Test [8] has as its target Signal transducer and activator of transcription 3 (Homo sapiens) (UniProt P40763). Briefly: ATG_STAT3_CIS: Attagene CIS-FACTORIAL HepG2 Assay for human Signal Transducer and Activator of Transcription 3 (STAT3) (AID 2282963). To be noted: HepG2, Attagene cis-factorial STAT3 reporter transcription; actives raise or lower the signal. In a few lines: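 Cis-factorial format: endogenous transcription factors in HepG2 drive transfected reporter units. After 24 h treatment, reporter RNA was reverse-transcribed, amplified, FAM-labelled and HpaI-digested before CE analysis; activity scored in both directions against DMSO.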

A short description of test [9]: ATG_TA_CIS: Attagene CIS-FACTORIAL HepG2 Assay for human TA Basal Promoter (AID 2282964). To be noted: HepG2 Attagene CIS-factorial TA basal promoter reporter; actives raise or lower the signal. The method in brief:
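HepG2 cells transiently transfected with multiple reporter units under cis promoter elements, reporting endogenous transcription factor activity; this endpoint tracks the TA basal promoter as background control. Reporter mRNA after 24 h dosing measured by RT-PCR/capillary electrophoresis; bidirectional fits versus DMSO.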

Test [10] can be described thus: ATG_TCF_b_cat_CIS: Attagene CIS-FACTORIAL HepG2 Assay for human T-Cell-Factor with beta-catenin (TCF/b-cat) (AID 2282965). To be noted: HepG2 TCF/beta-catenin cis-reporter transcription, actives raise or lower the signal. In a few lines: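 Endogenous TCF/LEF activity read as reporter transcript level via RT-PCR and capillary electrophoresis fluorescence in transfected HepG2, 24 h exposure; gain or loss of signal fitted against DMSO controls.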

The nature of test [11]: ATG_TAL_CIS: Attagene CIS-FACTORIAL HepG2 Assay for human TAL Basal Promoter (AID 2282966).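 Also: background control endpoint measuring basal TAL promoter reporter mRNA not a specific factor.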 To be noted: HepG2 Attagene cis-factorial TAL promoter reporter; actives raise or lower the signal. In a few lines:
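Human hepatoma HepG2 cells, transfected with promoter-regulated reporter units, were treated 24 h. Reporter transcript levels, measured through RT-PCR and capillary electrophoresis, were fitted for gain or loss relative to DMSO.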

In test [12] the target is Estrogen receptor (Homo sapiens) (UniProt P03372). Briefly: ATG_ERa_TRANS: Attagene TRANS-FACTORIAL HepG2 Assay for human Estrogen Receptor alpha (ERa) (AID 2282970; active = hit-call score of the fitted dose curve at least 0.9, where 1 is the maximum). To be noted: HepG2 Attagene TRANS ERa GAL4 reporter, mRNA. In a few lines: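 Signal derives from fluorescence of labelled reporter PCR fragments separated by capillary electrophoresis. HepG2 cells transiently carrying multiple GAL4-UAS reporter units were treated 24 hours, and induction above DMSO baseline was fitted as activity.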
Sequence of Estrogen receptor (Homo sapiens) (P03372 whole entry, looked up, the tested form may be a part): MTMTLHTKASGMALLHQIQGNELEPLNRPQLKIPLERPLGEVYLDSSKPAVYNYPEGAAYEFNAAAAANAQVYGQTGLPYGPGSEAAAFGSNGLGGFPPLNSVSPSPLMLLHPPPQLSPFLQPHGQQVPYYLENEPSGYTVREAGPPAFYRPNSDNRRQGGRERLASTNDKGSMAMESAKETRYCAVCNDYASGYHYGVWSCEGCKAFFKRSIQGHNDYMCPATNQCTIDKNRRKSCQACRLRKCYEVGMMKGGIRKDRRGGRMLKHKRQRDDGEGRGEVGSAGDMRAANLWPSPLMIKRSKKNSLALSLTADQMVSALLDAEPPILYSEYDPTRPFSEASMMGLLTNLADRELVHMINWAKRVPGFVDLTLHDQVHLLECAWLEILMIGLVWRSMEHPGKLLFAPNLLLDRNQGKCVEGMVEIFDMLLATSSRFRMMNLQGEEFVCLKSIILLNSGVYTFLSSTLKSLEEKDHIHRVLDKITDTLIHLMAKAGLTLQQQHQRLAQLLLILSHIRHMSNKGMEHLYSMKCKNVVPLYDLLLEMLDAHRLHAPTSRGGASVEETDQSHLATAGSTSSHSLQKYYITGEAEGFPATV

Test [13] addresses X-box-binding protein 1 (Homo sapiens) (UniProt P17861). Nature of the test: ATG_Xbp1_CIS: Attagene CIS-FACTORIAL HepG2 Assay for human X-box Binding Protein 1 (XBP1) (AID 2282972). Conditions: HepG2 XBP1 cis-element reporter, Attagene multiplex; actives raise or lower the signal. The method in brief:
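Reporter transcripts were quantified by RT-PCR with fluorescent primer extension and capillary electrophoresis after 24 h chemical exposure. Cells: transiently transfected HepG2 carrying cis-regulated reporter constructs; data fitted bidirectionally relative to DMSO.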

Test [14] in a line: ATG_M_19_TRANS: Attagene TRANS-FACTORIAL HepG2 Assay for M19 Transcription Factor (Internal Marker) (AID 2282974; active = hit-call score of the fitted dose curve at least 0.9, where 1 is the maximum). Conditions: HepG2 Attagene TRANS-FACTORIAL M19 internal marker reporter. In a few lines: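 HepG2 transiently transfected with GAL4-UAS multiplex reporter constructs, exposed 24 h; reporter RNA quantified by RT-PCR, 6-FAM labeling, HpaI digestion and capillary electrophoresis; internal background marker fitted upward versus DMSO.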

A short description of test [15]: ATG_PXRE_CIS: Attagene CIS-FACTORIAL HepG2 Assay for human Pregnane X Receptor Element (PXRE) (AID 2282957). Conditions: HepG2 Attagene CIS-FACTORIAL PXRE reporter, mRNA; actives raise or lower the signal. In a few lines: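 Bidirectional activity, baselined to DMSO, derived from reporter mRNA fluorescence (RT-PCR plus capillary electrophoresis) in HepG2 cells bearing cis-promoter reporter units, 24 h exposure.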

Test [16] can be described thus: ATG_VDRE_CIS: Attagene CIS-FACTORIAL HepG2 Assay for human Vitamin D Receptor Element (VDRE) (AID 2282968). Conditions: HepG2 VDRE cis-reporter transcription, actives raise or lower the signal. In a few lines: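 Measures endogenous factor activity through cis-element-driven reporter transcripts in transiently transfected HepG2. Cells are treated 24 h; reporter mRNA is quantified by RT-PCR and capillary electrophoresis; fitting is bidirectional.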

The nature of test [17]: ATG_GAL4_TRANS: Attagene TRANS-FACTORIAL HepG2 Assay for GAL4 (Internal Marker) (AID 2282976; active = hit-call score of the fitted dose curve at least 0.9, where 1 is the maximum). Conditions: HepG2 Attagene TRANS GAL4 internal marker reporter. In a few lines:
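Liver HepG2 line bearing multiplexed GAL4-UAS reporter constructs; 24 h chemical treatment. Transcripts were quantified as fluorescent fragments on capillary electrophoresis after RT-PCR and HpaI cut, with activity fitted upward from DMSO.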

The nature of test [18]: ATG_TGFb_CIS: Attagene CIS-FACTORIAL HepG2 Assay for human Transforming Growth Factor (TGF) (AID 2282967). Conditions: HepG2 Attagene CIS TGFb reporter, mRNA transcription; actives raise or lower the signal. In a few lines: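 HepG2 cells transiently transfected with cis-promoter-driven multiple reporter units measure endogenous TF activity; reporter mRNA quantified at 24 h by RT-PCR, FAM labeling, HpaI digestion and capillary electrophoresis. Bidirectional fit vs DMSO.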

Test [19] has as its target Nuclear receptor subfamily 1 group I member 3 (Homo sapiens) (UniProt Q14994). Briefly: ATG_CAR_TRANS: Attagene TRANS-FACTORIAL HepG2 Assay for human Constitutive Androstane Receptor (CAR) (AID 2282969; active = hit-call score of the fitted dose curve at least 0.9, where 1 is the maximum;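 also: activators raise reporter mRNA above DMSO so AC50 marks induction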). To be noted: HepG2 Attagene TRANS-FACTORIAL CAR reporter. In a few lines:
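Signal is reporter mRNA induction relative to DMSO, measured 24 h after dosing by RT-PCR with fluorescent primer extension and capillary electrophoresis. Human HepG2 liver cells carried transiently transfected chimeric NR-Gal4/GAL4-UAS reporter constructs.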

The target of test [20] is Steroid hormone receptor ERR1 (Homo sapiens) (UniProt P11474). Briefly: ATG_ERRa_TRANS: Attagene TRANS-FACTORIAL HepG2 Assay for human Estrogen-Related Receptor alpha (ERRa) (AID 2282971; active = hit-call score of the fitted dose curve at least 0.9, where 1 is the maximum). To be noted: HepG2 Attagene TRANS reporter, ERRa transactivation. The method in brief: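 Signal gain relative to DMSO for an ERRa-Gal4 chimeric receptor, read as reporter mRNA by RT-PCR/capillary electrophoresis. Human HepG2 liver cells, transient multiplex reporter transfection, 24 h chemical exposure.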
Sequence of Steroid hormone receptor ERR1 (Homo sapiens) (P11474 whole entry, looked up, the tested form may be a part): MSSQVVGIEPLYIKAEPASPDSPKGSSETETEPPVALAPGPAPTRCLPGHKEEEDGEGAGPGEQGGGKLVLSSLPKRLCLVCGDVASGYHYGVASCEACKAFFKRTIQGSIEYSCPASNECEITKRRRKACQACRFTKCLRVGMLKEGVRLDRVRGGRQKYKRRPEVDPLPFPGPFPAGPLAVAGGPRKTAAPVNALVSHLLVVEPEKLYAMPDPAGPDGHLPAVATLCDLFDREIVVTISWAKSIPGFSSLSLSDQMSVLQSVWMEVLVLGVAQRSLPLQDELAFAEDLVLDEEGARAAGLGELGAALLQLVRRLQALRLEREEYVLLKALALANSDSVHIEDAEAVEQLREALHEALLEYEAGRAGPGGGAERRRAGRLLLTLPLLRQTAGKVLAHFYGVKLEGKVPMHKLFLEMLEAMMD

Sequence of Nuclear receptor subfamily 1 group I member 3 (Homo sapiens) (Q14994 whole entry, looked up, the tested form may be a part): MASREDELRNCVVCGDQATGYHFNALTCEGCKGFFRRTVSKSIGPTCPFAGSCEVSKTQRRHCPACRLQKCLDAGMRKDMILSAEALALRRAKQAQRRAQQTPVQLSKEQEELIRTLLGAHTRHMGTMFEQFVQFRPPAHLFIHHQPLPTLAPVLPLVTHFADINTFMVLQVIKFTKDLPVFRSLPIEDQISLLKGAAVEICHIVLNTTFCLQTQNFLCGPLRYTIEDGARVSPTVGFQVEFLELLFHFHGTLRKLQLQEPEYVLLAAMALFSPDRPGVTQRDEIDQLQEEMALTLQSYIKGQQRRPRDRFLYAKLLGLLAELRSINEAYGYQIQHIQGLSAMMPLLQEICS
Sequence of X-box-binding protein 1 (Homo sapiens) (P17861 whole entry, looked up): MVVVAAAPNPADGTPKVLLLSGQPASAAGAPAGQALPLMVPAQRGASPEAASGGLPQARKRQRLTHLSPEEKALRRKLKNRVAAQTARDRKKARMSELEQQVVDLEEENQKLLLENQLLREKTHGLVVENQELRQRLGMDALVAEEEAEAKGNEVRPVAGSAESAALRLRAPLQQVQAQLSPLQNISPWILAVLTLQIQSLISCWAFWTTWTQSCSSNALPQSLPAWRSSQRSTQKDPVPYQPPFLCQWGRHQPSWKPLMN
Sequence of Transcription factor Sp1 (Homo sapiens) (P08047 whole entry, looked up): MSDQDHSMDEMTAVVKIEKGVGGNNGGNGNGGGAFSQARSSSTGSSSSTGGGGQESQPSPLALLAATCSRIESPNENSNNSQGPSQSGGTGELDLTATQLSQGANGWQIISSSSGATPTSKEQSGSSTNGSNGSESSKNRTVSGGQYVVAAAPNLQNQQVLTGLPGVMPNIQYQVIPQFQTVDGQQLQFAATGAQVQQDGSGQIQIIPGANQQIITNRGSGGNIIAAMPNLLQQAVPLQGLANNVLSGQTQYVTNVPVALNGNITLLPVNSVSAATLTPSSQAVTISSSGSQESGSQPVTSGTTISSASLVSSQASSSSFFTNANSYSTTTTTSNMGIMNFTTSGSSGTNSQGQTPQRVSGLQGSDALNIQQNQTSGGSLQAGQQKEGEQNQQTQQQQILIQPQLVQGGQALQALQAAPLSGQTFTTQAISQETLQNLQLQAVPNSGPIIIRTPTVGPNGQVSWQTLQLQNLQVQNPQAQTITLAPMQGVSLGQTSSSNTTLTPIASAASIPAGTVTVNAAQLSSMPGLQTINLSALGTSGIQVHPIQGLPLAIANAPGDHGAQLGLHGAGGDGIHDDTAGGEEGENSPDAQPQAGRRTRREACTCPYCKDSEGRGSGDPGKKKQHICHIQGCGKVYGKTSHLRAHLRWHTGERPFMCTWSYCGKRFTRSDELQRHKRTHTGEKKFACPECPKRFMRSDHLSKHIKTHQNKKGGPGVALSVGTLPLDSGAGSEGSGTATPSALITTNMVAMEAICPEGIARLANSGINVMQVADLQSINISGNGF
Sequence of Signal transducer and activator of transcription 3 (Homo sapiens) (P40763 whole entry, looked up): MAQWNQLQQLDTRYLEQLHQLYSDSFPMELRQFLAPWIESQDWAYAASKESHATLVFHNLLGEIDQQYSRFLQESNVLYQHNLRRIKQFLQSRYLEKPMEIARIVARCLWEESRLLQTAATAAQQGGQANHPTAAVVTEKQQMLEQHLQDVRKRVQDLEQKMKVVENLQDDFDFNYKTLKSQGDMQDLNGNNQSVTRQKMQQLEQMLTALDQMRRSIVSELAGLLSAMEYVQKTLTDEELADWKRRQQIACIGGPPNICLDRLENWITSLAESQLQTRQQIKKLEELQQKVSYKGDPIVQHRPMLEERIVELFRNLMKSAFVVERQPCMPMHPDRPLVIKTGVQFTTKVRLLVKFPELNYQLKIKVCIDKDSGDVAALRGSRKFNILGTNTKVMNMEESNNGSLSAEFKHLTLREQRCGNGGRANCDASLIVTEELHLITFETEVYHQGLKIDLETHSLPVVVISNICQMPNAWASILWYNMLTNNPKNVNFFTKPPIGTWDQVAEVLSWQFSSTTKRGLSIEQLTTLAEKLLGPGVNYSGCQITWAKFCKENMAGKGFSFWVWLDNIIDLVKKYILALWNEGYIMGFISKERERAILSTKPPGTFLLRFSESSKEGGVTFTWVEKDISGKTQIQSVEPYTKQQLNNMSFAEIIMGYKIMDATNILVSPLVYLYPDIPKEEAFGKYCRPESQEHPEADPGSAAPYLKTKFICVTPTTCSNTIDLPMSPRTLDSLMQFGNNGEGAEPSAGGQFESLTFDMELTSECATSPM
Sequence of Paired box protein Pax-6 (Homo sapiens) (P26367 whole entry, looked up): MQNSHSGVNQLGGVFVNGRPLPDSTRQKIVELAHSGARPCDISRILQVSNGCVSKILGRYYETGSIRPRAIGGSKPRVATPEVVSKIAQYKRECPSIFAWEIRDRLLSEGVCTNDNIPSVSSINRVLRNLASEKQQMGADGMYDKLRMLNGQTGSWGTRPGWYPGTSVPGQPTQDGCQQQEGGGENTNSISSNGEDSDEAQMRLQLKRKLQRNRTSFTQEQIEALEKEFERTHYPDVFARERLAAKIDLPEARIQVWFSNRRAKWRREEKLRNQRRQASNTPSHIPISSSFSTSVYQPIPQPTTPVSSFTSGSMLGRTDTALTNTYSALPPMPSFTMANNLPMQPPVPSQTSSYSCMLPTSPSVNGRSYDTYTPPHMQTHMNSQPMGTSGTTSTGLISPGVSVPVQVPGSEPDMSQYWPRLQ

Regarding `CCCCNS(=O)(=O)c1ccc(C)cc1`, the result in test [1], in test [2], in test [3], in test [4], in test [5] and in test [6] was inactive. Further, the compound was called inactive in test [7], in test [8], in [9], in test [10], in [11] and in test [12]. Besides, the compound was called inactive in [13] and in test [14].

With `CCC(C)c1ccccc1` (stereo unspecified), the compound was called inactive in test [2], in [15], in [3], in test [4], in test [5] and in test [6]. The compound was called inactive in [7], in [8], in test [9], in [10], in test [11] and in test [16]. In addition, the result in [13], in test [14] and in [17] was inactive.

As to `CCOc1ccc(NC(N)=O)cc1`, the result in [1], in [2], in test [5], in test [7], in [8] and in test [9] was inactive. Moreover, the result in test [10], in [11], in test [18], in [16], in test [19] and in test [12] was inactive. For the same compound, the result in test [13] and in test [17] was inactive.

Regarding `CC(C)CCOCc1ccccc1`, the result in test [1], in [2], in [4], in [5], in test [6] and in [7] was inactive. The compound was called inactive in [9], in test [10], in test [11], in test [18], in [16] and in test [19]. For the same compound, the outcome in [12], in test [20], in test [13] and in [17] was inactive.

On to `CCCCc1ccc(Cl)cc1`, for which the compound was called inactive in [2], in test [15], in test [3], in test [4], in [5] and in test [6]. Besides, the outcome in [7], in test [8], in test [9], in test [10], in test [11] and in [18] was inactive. Further, the compound was classed as inactive in test [16], in test [12], in test [13] and in test [17].

On to `CCOC(=O)c1ccccc1C`, for which the result in test [1], in test [2], in [4], in test [5], in test [6] and in test [7] was inactive. In addition, the compound was called inactive in test [8], in [10], in test [11], in test [18] and in [13].

With `C=CC(=O)OCCCCCCCCCC`, the outcome in test [1], in [2], in test [4], in test [5], in test [6] and in test [7] was inactive. The outcome in test [8], in [9], in test [10], in [11], in test [18] and in test [16] was inactive. The call in [19], in test [12], in test [20], in [13], in test [14] and in test [17] was inactive.

Turning to `CCc1cccc(C)c1N`, the result in test [2], in test [3], in test [4], in [5], in test [6] and in [7] was inactive. In addition, the compound was classed as inactive in test [8], in test [9], in test [10], in test [11], in test [18] and in test [16]. Besides, the result in [12], in test [20], in [13], in test [14] and in [17] was inactive. The AC50 in [15] was 47.7 µM (active).

On to `CCCCCCCCCCCCCc1ccccc1`, for which the outcome in test [2], in [15], in [3], in [4], in test [5] and in test [6] was inactive. Besides, the compound was classed as inactive in [7], in test [8], in [9], in test [10], in test [11] and in test [18]. The call in [16] and in test [13] was inactive.

Usually AC50 stands for the concentration giving half of the maximal activity seen.
